Values of other authors as cited in PubChem BioAssay AID977611.
In all, about 3,900 compounds went through this assay and about 3,900 (100%) were called active. The limit is not given here; nearly all actives have Kd up to about 4200 µM. So high a share suggests a set chosen from earlier hits. Some of the results follow. Where a SMILES comes first, the peptide text is derived from it. Non-standard residues stand in square brackets, D forms with d. Square brackets hold non-standard residues; d marks the D form. Residues, ends and D or L forms follow the SMILES beside them. Peptide text beside a SMILES is read from it. [ ]: non-standard residue; d: D form. *: point of attachment. X1 = O=C(O)c1cc(NC(=S)*)ccc1-c1c2ccc(=O)cc-2oc2cc(O)ccc12; Phe(3,4-Cl2) = N[C@@H](Cc1ccc(Cl)c(Cl)c1)C(=O)O; Orn(CH(NH2)2) = NC(N)NCCC[C@H](N)C(=O)O; Cha = N[C@@H](CC1CCCCC1)C(=O)O; Ahx = NCCCCCC(=O)O

Test: PubChem AID 977611
Settings: PDB protein-ligand complexes, literature Kd

For `CN(C)CCOc1ccc(-c2nc(-c3ccc4c(c3)CC/C4=N/O)c(-c3ccncc3)[nH]2)cc1`, the Kd (protein: B-Raf kinase domain, PDB entry 2fb8) is listed as 0.16 nM (active).

For `O=C(c1ccc(O)cc1O)n1cc2ccccc2c1`, the Kd (PDB entry 4mp7) is listed as 1830 nM (active).

In the case of `O=S(=O)(c1ccc(O)cc1O)n1cc2ccccc2c1`, the Kd (PDB entry 4mpc) is listed as 711 nM (active).

For `O=S(=O)(c1ccc(O)cc1O)n1cc2cc(O)cc(O)c2c1`, the Kd (PDB entry 4mpn) is listed as 239 nM (active).

In the case of `CC(C)C[C@H](NC(=O)[C@H](C)NC(=O)[C@H](Cc1ccc(Cl)c(Cl)c1)NC(=O)[C@H](Cc1c[nH]c2ccccc12)NC(=O)[C@H](CCC(=O)O)NC(=O)[C@H](CCC(=O)O)NC(=O)[C@H](CC(C)C)NC(=O)[C@H](CC(=O)O)NC(=O)[C@H](CC(=O)O)NC(=O)[C@H](C)NC(=O)[C@@H](NC(=O)[C@H](Cc1ccccc1)NC(=O)[C@H](CC(=O)O)NC(=O)CCCCCNC(=S)Nc1ccc(-c2c3ccc(=O)cc-3oc3cc(O)ccc23)c(C(=O)O)c1)[C@@H](C)O)C(N)=O` ({X1-Ahx}-DFTADDLEEW[Phe(3,4-Cl2)]AL-NH2), the Kd (protein: Replication protein A 70 kDa DNA-binding subunit, PDB entry 4nb3) is listed as 22 nM (active).

In the case of `CC(C)C[C@H](NC(=O)[C@H](CCC(=O)O)NC(=O)[C@H](CO)NC(=O)[C@H](CC(=O)O)NC(=O)[C@H](CO)NC(=O)[C@H](CC(=O)O)NC(=O)[C@H](CCC(=O)O)NC(=O)[C@H](CCC(N)=O)NC(=O)[C@H](CO)NC(=O)CN)C(=O)N[C@@H](CCC(=O)O)C(=O)N[C@@H](CCC(N)=O)C(=O)N[C@@H](Cc1ccc(O)cc1)C(=O)N[C@@H](Cc1ccccc1)C(=O)N[C@H](C(=O)N[C@@H](C)C(=O)N[C@@H](CCCNC(N)N)C(=O)N[C@@H](Cc1c[nH]c2ccccc12)C(=O)O)[C@@H](C)O` (H-GSQEDSDSELEQYFTA[Orn(CH(NH2)2)]W-OH), the Kd (protein: DAXX N-Terminal Helical Bundle Domain (55-144), PDB entry 2kzu) is listed as 60000 nM (active).

For `CSCC[C@H](NC(=O)[C@H](CC(C)C)NC(=O)[C@H](Cc1ccccc1)NC(=O)[C@H](CC(=O)O)NC(=O)[C@H](Cc1ccc(O)cc1)NC(=O)[C@H](Cc1c[nH]c2ccccc12)NC(=O)[C@@H](NC(=O)[C@@H](NC(=O)[C@H](CCCNC(N)N)NC(=O)[C@@H](N)CO)C(C)C)[C@@H](C)O)C(=O)N[C@@H](CCC(=O)O)C(=O)N[C@@H](CC(=O)O)C(=O)O` (H-S[Orn(CH(NH2)2)]VTWYDFLMED-OH), the Kd (protein: Guanine nucleotide-binding protein G, PDB entry 1y3a) is given as 3900 nM (active).

In the case of `CCCCC/C=C\C/C=C\CCCCCCCCCC(=O)N[C@@H](CO[C@H]1O[C@H](CO)[C@H](O)[C@H](O)[C@H]1O)[C@H](O)[C@H](O)CCCCCCCCCCCCCC`, the Kd (protein: L363, PDB entry 3ubx) is listed as 25.2 nM (active).

For `CCCCCC[C@@H](O)[C@H](CCCCCC)C(=O)O`, the Kd (protein: Peptidoglycan recognition protein 1, PDB entry 3t2v) is listed as 103 nM (active).

For `CC(C)C[C@H](N)C(=O)N[C@@H](Cc1ccc(O)cc1)C(=O)N[C@@H](CC1CCCCC1)C(=O)N[C@@H](CC1CCCCC1)C(=O)N1CCC[C@H]1C(=O)N[C@@H](CCCNC(N)N)C(=O)N1CCC[C@H]1C(=O)N[C@H](C(N)=O)[C@@H](C)O` (H-LY[Cha][Cha]P[Orn(CH(NH2)2)]PT-NH2), the Kd (protein: Chaperone protein DnaK, PDB entry 4hy9) is listed as 80 nM (active).

In the case of `CC[C@H](C)[C@H](NC(=O)[C@H](CC1CCCCC1)NC(=O)[C@H](Cc1ccc(O)cc1)NC(=O)[C@@H](N)CC(C)C)C(=O)N1CCC[C@H]1C(=O)N[C@@H](CCCNC(N)N)C(=O)N1CCC[C@H]1C(N)=O` (H-LY[Cha]IP[Orn(CH(NH2)2)]P-NH2), the Kd (protein: Chaperone protein DnaK, PDB entry 4hyb) is listed as 350 nM (active).

In the case of `CC(C)C[C@H](NC(=O)[C@@H](N)CCCCN)C(=O)N[C@@H](Cc1ccc(O)cc1)C(=O)N[C@@H](CC1CCCCC1)C(=O)N[C@@H](CC(C)C)C(=O)N1CCC[C@H]1C(=O)N[C@@H](CCCNC(N)N)C(=O)N1CCC[C@H]1C(=O)N[C@H](C=O)[C@@H](C)O` (H-KLY[Cha]LP[Orn(CH(NH2)2)]PT-aldehyde), the Kd (protein: E. coli Chaperone protein dnaK, PDB entry 3dpo) is given as 5.5 nM (active).

In the case of `NC1NC(=O)c2c([nH]c(=S)n2CCO)N1` (centres undefined), the Kd (protein: 7,8-DIHYDRO-6-HYDROXYMETHYLPTERIN-PYROPHOSPHOKINASE, PDB entry 4ad6) is listed as 16700 nM (active).

In the case of H-INPTGCARSEPKI-OH, the Kd (protein: WD repeat-containing protein 5, WDR5, PDB entry 4erq) is given as 75 nM (active).

For H-VNPTGCARSEPKMS-OH, the Kd (protein: WD repeat-containing protein 5, WDR5, PDB entry 4ery) is listed as 54 nM (active).

For H-KEKSD-OH, the Kd (protein: Coatomer subunit beta', PDB entry 4j77) is given as 3400 nM (active).

In the case of `C[C@H](NC(=O)[C@H](CC(=O)O)NC(=O)[C@H](CCCCN)NC(=O)[C@H](CO)NC(=O)[C@H](C)NC(=O)[C@@H](N)CO)C(=O)O` (H-SASKDA-OH), the Kd (protein: Histone-lysine N-methyltransferase SETD7 (Y335F mutant), PDB entry 4j7i) is listed as 8800 nM (active).

For `NC(N)=N/C=C/C[C@H](N[C@H](CCC(=O)O)C(=O)O)C(=O)O`, the Kd (protein: Nopaline-binding periplasmic protein NocT WT, PDB entry 4pox) is listed as 3700 nM (active).

In the case of `CC(C)(C)c1cccc(C2C=CC=NC2=O)c1` (centres undefined), the Kd (protein: RNA-directed RNA polymerase, PDB entry 4ih7) is given as 5800 nM (active).

In the case of `NC1NC(=O)c2[nH]cc(CN3C[C@H](CO)[C@@H](O)C3)c2N1` (some centres undefined), the Kd (protein: Purine nucleoside phosphorylase (W16Y, W94Y, W178Y, H257W mutation), PDB entry 4ear) is listed as 0.151 nM (active).

For `CC1(C)CNC(=[N+]2CCN(c3ncnc4sc(CC(F)(F)F)cc34)CC2)S1`, the Kd (protein: Menin (A541T mutation), PDB entry 4gq4) is given as 22 nM (active).

For `C[C@H](NC(=O)[C@H](CCCCN)NC(=O)[C@H](CC(=O)O)NC(=O)[C@@H](N)CCCCN)C(=O)N[C@@H](CCCCN)C(=O)N[C@@H](CO[P+](O)(O)O)C(=O)N[C@@H](CS)C(=O)O`, the Kd (protein: 14-3-3 PROTEIN ZETA/DELTA, PDB entry 4bg6) is listed as 69 nM (active).

In the case of `CC(C)[C@H](NC(=O)[C@H](CO[P+](O)(O)O)NC(=O)[C@H](CCCCN)NC(=O)[C@H](CCCNC(N)N)NC(=O)[C@H](CCCNC(N)N)NC(=O)[C@@H](N)CCCCN)C(=O)O`, the Kd (protein: 14-3-3 protein sigma, PDB entry 4fr3) is given as 70 nM (active).

For `CC(C)[C@H](NC(=O)[C@H](CO[P+](O)(O)O)NC(=O)[C@H](CCCCN)NC(=O)[C@H](CCCNC(N)N)NC(=O)[C@H](CCCNC(N)N)NC(=O)[C@H](C)N)C(=O)O`, the Kd (protein: 14-3-3 protein sigma, PDB entry 3ux0) is listed as 550 nM (active).
